Experimental data reported in ChEMBL document CHEMBL3988442, “University of Dundee, Small-Polar-MMV Screening Library” (2021).
For some of these results: Entries with a potency or affinity are not part of this list.

Assays:
Set-up in all cases: scale not given: direction of the effect not stated beside the values
[1] = biological target: Protein translocase subunit SecA (Escherichia coli (strain K12)) (UniProt P10408); experiment: Assay to Identify E. coli SecA ATPase Inhibitors; assay type: functional; settings: 30 µM
Sequence of Protein translocase subunit SecA (Escherichia coli (strain K12)) (P10408 whole entry): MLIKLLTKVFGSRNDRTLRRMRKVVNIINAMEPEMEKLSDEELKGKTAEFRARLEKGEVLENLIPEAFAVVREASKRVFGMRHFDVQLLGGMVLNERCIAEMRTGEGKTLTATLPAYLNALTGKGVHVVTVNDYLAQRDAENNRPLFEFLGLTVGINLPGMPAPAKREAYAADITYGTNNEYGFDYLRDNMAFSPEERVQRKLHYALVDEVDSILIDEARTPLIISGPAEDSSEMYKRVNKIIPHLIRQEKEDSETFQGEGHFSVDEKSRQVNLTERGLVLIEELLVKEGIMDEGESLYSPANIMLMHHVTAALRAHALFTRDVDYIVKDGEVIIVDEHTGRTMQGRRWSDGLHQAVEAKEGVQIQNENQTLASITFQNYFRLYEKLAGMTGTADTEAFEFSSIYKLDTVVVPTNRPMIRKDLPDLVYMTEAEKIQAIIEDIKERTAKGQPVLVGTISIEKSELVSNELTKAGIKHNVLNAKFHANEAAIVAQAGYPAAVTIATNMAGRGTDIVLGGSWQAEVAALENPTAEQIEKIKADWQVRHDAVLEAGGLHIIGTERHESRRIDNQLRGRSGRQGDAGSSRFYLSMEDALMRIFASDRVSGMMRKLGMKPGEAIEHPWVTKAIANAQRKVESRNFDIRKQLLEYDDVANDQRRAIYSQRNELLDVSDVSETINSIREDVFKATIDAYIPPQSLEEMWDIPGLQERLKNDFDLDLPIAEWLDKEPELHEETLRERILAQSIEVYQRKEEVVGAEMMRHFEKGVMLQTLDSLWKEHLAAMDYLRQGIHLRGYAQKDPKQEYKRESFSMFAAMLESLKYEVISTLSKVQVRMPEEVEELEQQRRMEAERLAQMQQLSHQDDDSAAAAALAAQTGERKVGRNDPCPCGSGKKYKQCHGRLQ

[2] = biological target: T1, Ubiquitin-activating enzyme e1, putative (Leishmania donovani (strain BPK282A1)) (UniProt E9BSI1); experiment: Leishmania donovani Ubiquitin Activating Enzyme (LdE1); assay type: functional; settings: 30 µM
T1 sequence (whole entry): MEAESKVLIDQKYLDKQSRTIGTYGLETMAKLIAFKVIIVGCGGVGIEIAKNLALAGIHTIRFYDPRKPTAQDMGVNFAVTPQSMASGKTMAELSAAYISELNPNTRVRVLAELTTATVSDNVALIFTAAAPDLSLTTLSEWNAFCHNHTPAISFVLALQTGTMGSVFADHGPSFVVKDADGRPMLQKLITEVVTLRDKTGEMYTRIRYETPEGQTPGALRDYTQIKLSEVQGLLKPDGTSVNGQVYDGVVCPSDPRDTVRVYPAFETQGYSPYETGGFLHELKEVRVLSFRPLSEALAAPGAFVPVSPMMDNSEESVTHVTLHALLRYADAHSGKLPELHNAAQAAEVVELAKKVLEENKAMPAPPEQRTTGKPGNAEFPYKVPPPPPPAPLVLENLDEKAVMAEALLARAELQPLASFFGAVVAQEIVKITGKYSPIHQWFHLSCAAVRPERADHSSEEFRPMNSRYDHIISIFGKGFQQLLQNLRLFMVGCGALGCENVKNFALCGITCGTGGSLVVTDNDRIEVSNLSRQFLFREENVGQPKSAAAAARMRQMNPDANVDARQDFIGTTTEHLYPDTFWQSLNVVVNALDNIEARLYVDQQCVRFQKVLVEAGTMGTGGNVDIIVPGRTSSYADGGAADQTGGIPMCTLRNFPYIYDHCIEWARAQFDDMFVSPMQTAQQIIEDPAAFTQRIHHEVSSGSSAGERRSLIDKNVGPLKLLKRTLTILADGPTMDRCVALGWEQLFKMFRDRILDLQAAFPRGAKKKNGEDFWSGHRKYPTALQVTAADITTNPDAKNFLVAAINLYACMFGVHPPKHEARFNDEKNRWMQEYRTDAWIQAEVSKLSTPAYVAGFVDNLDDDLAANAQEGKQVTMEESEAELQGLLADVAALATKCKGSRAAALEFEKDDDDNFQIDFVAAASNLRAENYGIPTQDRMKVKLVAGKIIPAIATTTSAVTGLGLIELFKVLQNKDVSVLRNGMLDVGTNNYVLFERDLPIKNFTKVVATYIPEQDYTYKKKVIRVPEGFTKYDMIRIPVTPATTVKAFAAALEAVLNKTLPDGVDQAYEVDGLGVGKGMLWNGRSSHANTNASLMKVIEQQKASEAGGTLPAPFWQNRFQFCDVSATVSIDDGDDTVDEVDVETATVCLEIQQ

[3] = biological target: AMP-activated protein kinase, AMPK (Homo sapiens) (UniProt P54646+O43741+P54619+Q9UGJ0+Q9Y478+Q13131+Q9UGI9); experiment: AMP-dependent Kinase enzyme assay. An in vitro enzyme assay that detects ADP turnover that is directly proportional to AMPK activity. This uses naive AMPK that is activated during the assay with MK-8722; assay type: functional; settings: 30 µM
[4] = biological target: Sialic acid-binding Ig-like lectin 9 (Homo sapiens) (UniProt Q9Y336); experiment: Hs-Siglec9 ALPHAscreen SOP 20170721; settings: 10 µM
Sequence of Sialic acid-binding Ig-like lectin 9 (Homo sapiens) (Q9Y336 whole entry): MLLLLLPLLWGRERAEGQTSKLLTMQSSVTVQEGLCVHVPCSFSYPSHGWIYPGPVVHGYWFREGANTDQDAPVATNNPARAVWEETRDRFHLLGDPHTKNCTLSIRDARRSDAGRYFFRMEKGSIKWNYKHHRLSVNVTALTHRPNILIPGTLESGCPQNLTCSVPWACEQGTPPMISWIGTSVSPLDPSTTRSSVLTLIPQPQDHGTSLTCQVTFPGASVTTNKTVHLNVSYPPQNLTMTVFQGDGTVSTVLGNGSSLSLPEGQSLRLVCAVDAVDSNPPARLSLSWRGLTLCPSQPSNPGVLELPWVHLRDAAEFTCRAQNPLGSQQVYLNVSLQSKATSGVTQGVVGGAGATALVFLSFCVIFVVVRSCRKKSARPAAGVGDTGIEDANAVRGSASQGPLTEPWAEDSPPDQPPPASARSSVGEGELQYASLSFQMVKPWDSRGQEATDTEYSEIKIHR

Trypanosoma cruzi = experiment: Trypanosoma cruzi phosphomannomutase and mannose-1-phosphate guanylyltransferase assay; assay type: functional; settings: 10 µM
[5] = biological target: T2, Arginase-2, mitochondrial (Homo sapiens) (UniProt P78540); experiment: in vitro enzyme assay to detect the production of urea directly proportional to the activity of Arginase II; assay type: functional; settings: 33.3 µM; further: in the data most compounds retested in dose-response had high values
T2 sequence (whole entry): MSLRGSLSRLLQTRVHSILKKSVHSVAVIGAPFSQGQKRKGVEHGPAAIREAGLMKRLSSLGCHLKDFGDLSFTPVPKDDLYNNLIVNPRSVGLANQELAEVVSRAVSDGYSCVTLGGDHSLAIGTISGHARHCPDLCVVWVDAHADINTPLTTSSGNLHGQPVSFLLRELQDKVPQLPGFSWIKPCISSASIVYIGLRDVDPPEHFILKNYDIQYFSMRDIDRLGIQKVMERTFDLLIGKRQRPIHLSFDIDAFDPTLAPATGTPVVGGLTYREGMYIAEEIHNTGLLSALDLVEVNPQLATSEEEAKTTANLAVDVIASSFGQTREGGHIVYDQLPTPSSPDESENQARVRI

[6] = biological target: T3, Proteasome subunit beta (Trypanosoma cruzi) (UniProt O96673); experiment: Trypanosoma cruzi proteasome chymotrypsin-like activity (TcProtChymo) assay.; further: in the data most compounds retested in dose-response had high values; assay type: functional; settings: 9.37 µM
T3 sequence (whole entry): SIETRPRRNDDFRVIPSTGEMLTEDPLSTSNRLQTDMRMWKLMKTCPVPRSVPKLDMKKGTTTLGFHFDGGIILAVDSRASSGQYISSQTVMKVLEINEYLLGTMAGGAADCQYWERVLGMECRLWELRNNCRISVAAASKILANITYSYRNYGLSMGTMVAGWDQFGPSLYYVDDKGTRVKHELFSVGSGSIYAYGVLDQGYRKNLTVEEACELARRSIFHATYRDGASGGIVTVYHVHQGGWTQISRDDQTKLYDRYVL

Homo sapiens = species on record: Homo sapiens; experiment: To identify inhibition of the IFN signalling (Jak-Stat) pathway via expression of an eGFP reporter gene under the control of an IFN-stimulated response element (ISRE) containing MxA promoter.; assay type: functional; settings: 30 µM
[7] = biological target: T4, Tyrosyl-tRNA synthetase, putative (Trypanosoma cruzi (strain CL Brener)) (UniProt Q4DSP6); experiment: Trypanosoma cruzi tyrosyl tRNA synthetase (TcYRS) _High Tyrosine SOP; assay type: functional; settings: 30 µM; further: in the data most compounds retested in dose-response had high values
T4 sequence (whole entry): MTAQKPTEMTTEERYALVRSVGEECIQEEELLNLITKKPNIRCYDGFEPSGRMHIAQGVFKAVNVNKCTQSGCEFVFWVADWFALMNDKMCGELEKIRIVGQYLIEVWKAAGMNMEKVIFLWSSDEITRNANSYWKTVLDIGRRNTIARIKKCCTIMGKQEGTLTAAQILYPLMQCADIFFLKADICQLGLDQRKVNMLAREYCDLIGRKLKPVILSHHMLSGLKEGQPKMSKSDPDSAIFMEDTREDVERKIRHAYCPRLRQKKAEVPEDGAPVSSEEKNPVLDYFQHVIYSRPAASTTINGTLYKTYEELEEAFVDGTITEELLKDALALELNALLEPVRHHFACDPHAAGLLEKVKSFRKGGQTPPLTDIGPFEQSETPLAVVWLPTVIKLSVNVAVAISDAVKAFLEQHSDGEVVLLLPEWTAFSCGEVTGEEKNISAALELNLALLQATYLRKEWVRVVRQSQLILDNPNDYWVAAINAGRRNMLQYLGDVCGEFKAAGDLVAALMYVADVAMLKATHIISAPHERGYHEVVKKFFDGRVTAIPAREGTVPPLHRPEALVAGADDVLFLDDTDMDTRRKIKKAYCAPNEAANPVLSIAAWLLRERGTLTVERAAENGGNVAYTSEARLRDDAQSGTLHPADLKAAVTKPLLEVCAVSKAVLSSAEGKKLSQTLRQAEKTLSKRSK

[8] = biological target: T4, Tyrosyl-tRNA synthetase, putative (Trypanosoma cruzi (strain CL Brener)); experiment: Trypanosoma cruzi tyrosyl tRNA synthetase (TcYRS) SOP; assay type: functional; settings: 30 µM
[9] = biological target: Chromo domain-containing protein 1 (Saccharomyces cerevisiae (strain ATCC 204508 / S288c) (Baker's yeast)) (UniProt P32657); experiment: ScCHD-1 Enzyme Inhibition Assay; assay type: functional; settings: 30 µM; further: in the data most compounds retested in dose-response had high values
Sequence of Chromo domain-containing protein 1 (Saccharomyces cerevisiae (strain ATCC 204508 / S288c) (Baker's yeast)) (P32657 whole entry, the tested form may be a part): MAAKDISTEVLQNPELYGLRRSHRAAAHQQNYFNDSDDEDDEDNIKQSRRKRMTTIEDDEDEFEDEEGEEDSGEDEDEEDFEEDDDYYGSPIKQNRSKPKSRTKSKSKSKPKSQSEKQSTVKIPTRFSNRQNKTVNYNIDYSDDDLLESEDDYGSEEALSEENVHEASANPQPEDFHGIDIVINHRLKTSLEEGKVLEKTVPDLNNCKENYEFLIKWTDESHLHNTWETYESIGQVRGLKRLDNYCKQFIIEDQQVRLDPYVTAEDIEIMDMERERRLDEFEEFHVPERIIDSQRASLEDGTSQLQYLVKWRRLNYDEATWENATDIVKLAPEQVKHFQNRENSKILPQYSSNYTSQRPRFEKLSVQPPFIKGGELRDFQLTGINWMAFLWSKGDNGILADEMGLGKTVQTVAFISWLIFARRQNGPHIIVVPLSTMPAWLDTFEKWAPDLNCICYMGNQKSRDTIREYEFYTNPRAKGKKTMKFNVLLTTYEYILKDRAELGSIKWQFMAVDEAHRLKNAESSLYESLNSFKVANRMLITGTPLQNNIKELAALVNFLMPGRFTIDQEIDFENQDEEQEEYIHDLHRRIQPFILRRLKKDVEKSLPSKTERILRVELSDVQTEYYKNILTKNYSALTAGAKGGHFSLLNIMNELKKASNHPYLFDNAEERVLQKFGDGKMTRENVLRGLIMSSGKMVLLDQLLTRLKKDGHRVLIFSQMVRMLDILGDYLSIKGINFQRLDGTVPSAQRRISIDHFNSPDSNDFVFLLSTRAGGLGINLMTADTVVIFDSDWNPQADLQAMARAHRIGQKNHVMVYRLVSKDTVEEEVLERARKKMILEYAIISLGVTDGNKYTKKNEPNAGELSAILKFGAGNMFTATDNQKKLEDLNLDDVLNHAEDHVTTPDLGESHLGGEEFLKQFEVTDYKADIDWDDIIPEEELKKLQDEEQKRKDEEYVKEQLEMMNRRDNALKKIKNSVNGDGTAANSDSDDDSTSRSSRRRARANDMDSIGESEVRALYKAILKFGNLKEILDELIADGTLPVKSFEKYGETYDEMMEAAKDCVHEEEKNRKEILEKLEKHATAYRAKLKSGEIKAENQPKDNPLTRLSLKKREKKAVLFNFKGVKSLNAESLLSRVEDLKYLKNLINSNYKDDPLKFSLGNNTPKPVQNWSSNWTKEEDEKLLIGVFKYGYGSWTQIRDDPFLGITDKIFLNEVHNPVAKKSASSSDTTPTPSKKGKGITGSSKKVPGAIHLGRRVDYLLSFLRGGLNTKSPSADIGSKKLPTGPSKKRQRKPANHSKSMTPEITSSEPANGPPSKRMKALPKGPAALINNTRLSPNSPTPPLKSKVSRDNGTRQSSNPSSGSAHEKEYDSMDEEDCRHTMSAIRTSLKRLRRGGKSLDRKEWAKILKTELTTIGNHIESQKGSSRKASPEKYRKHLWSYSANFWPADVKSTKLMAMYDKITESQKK

SMILES | Percent Effect [1] [%] | Percent Effect [2] [%] | Percent Effect [3] [%] | Percent Effect [4] [%] | Percent Effect (Trypanosoma cruzi) [%] | Percent Effect [5] [%] | Percent Effect [6] [%] | Percent Effect (Homo sapiens) [%] | Percent Effect [7] [%] | Percent Effect [8] [%] | Percent Effect [9] [%]
Cc1nnc2n1CCN(C(=O)c1cn(-c3ccccc3Cl)nn1)C2 | -5.44 | 8.22 | -1.29 | 1.29 | 0.992 | -2.79 | 6.25 | 0.99 | 7.29 | 16.1 | -2.71
O=C([C@@H]1C[C@H]2[C@H](CCN2Cc2nccs2)O1)N1CCOCC1 | -0.787 | 8.11 | 1.14 | -3.79 | -2.15 | 0.833 | 19 | 11.3 | 10.9 | 13.4 | 8.93
COCCN1CCN(C(=O)c2cc(C(C)C)on2)[C@H]2CS(=O)(=O)C[C@H]21 | -4.23 | 1.39 | -4.33 | -3.43 | -3.6 | -0.442 | 17.2 | -5.77 | 2.1 | 0 | -2.65
CNC1CCCN(Cc2noc(C3CC3)n2)C1 (stereo not given) | 0.64 | -5.41 | -3.33 | -1.4 | -0.193 | -0.476 | 1.9 | -1.86 | 1.59 | 0 | 0.831
CC(C)OCCN1CCC(N2CCN(C)C2=O)CC1 | -8.32 | 10.4 | -1.47 | 4.31 | 8.24 | -6.05 | -1.18 | 6.82 | 4.85 | 14.6 | -9.74
O=C(NCc1cccc2cccnc12)N1CCC(n2cncn2)CC1 | -2.83 | 6.33 | 9.77 | 5.48 | -5.03 | 2.37 | -0.515 | 12.1 | 9.38 | 7.59 | -4.9
CCC1c2cccn2CCN1C(=O)c1ccc2nonc2c1 (stereo not given) | -6.68 | -1.39 | -3.32 | -10.2 | -3.79 | 0 | 11.6 | -4.01 | 3.16 | -2.56 | 2.02
Cc1cnn(CC2CCCN2C(=O)CCCc2nc(C)no2)c1 (stereo not given) | -1.89 | 13.2 | 1.65 | -10.6 | -3.21 | -3.55 | 4.89 | 27.9 | 1.06 | 10.4 | -6.12
COc1ccccc1OCc1cc(C(=O)N2CCN[C@H](C)C2)n[nH]1 | -4.07 | 8.11 | -4.98 | 25.9 | 4.63 | 2.38 | 27.4 | 3.54 | 1.59 | 12.2 | -8.49
CCc1nnc2n1CCN(C(=O)COCCc1ccccc1)C2 | -5.81 | 15.8 | -4.37 | 7.1 | -2.71 | 1.8 | 1.78 | -1.11 | 3.45 | 13.6 | -2.89
COc1ccccc1CC(=O)N1CCC(NCc2c[nH]nc2C)CC1 | -1.53 | 13.5 | -1.94 | -8.2 | -1.02 | 0.924 | 3.95 | 2.04 | 7.92 | 23.2 | -6.91
Cc1noc(C)c1C(=O)NCC(O)c1ccc(F)cc1F (stereo not given) | -3.08 | 0 | -4.32 | -2.42 | -3.06 | 1.66 | 3.05 | 10.6 | -3.96 | -6.1 | 10.4
O=C(c1csc(Br)c1)N1CCCC(n2ccnc2)C1 (stereo not given) | -3.43 | 11.4 | -1.54 | -8.98 | 2.56 | -5.38 | 2.74 | -8.54 | 2.08 | 12.7 | 54.1
Cc1cncc(C(=O)N2CCCC(C(=O)CCc3ccccc3)C2)c1 (stereo not given) | 3.06 | 2.74 | 1.42 | 1.76 | -5.88 | 4.54 | 19.2 | 14.7 | 4.3 | 15 | -12.2
CC(C)c1nc(CN(C)C2CCN(CC(F)(F)F)C2)no1 (stereo not given) | -5.29 | 5.48 | -3.78 | -4.08 | -0.588 | 2.73 | 6.57 | -2.57 | 4.3 | 10 | -1.35
O=S(=O)(NC1=NCN(CCc2cccs2)CN1)c1ccc(F)cc1 | 1.07 | 4 | 3.26 | 4.09 | -4.91 | -7.57 | 14.1 | -6.32 | 5.29 | 10.3 | -10.7
Cc1cc(CNC(=O)C2CCCCN2C(=O)OC(C)(C)C)no1 (stereo not given) | -4.46 | 2.7 | -5.58 | 0.833 | -2.83 | 0.744 | 1.29 | 4.89 | 3.23 | 13.6 | -3.75
CCOCCn1nnc(C2(NC(=O)c3ccccc3)CCCC2)n1 | -7.55 | 8 | -2.14 | 0.531 | -0.292 | 4.17 | -18.8 | -0.698 | 10.4 | 11.1 | -4.99
CC(C)c1ccc(OCCC(=O)N2CCC(CC(N)=O)CC2)cc1 | -3.21 | 5.26 | 5.06 | 6.24 | 6.58 | -2.68 | 11 | 5.75 | 4.41 | 12.2 | -9.8
CCCNC(=O)C(C)NC(=O)CCc1ccccc1Br (stereo not given) | 0.82 | 4.17 | 3.58 | -5.62 | -9.43 | 4.42 | 16.5 | 8.51 | 0 | 5.13 | -1.03
